# Screen size: about 370,000 compounds; about 6,800 (1.8%) were called active. The sample holds actives, similar compounds and a random draw of the others, so the mix is not that of the screen. Values without a mark were called inactive.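 Rule for the calls: active = activation above a cutoff set at the mean of all screened compounds plus 3 SD (cut at about 10% in these data); inactive = the rest.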
# Tested on: Nuclear hormone receptor DAF-12 (Heterodera glycines), GAL4 fusion
# Assay: H. glycines DAF-12 receptor agonists, primary screen, cell-based, luminescence, HEK293, GAL4 fusion, UAS-luciferase (AID 687014);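 note: 0% = DMSO wells and 100% = sodium butyrate wells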
# Details: HEK293 GAL4-hgDAF12 UAS-luciferase reporter, agonist luminescence; at 6.8 µM; hits give high values; normalized to butyrate control
row,Compound,activation
1,Clc1ccc(C(Cn2ccnc2)OCc2ccsc2Cl)c(Cl)c1 (stereo not given),-0.6%
2,CC(=O)NC(c1cccc(F)c1)c1nc(-c2cccc(F)c2)cs1 (stereo not given),1.2%
3,c1ccc(-c2cc(-c3ccccc3)[nH]n2)cc1,12.2% (active)
4,COc1ccc(/C=C2/C(=O)OCc3cc(OC)c(OC)cc32)c(OC)c1,-3.92%
5,COC(=O)[C@]12C[C@H](CC(=O)NCCc3ccccc3OC)C(=O)N(Cc3ccccc3)C1=C[C@H](C(C)C)O[C@@H]2C1CC1,-1.92%
6,COc1cccc(/C=C/C(=O)Nc2ccc3c(c2)OCCO3)c1,16.9% (active)
7,O=C(NN=Cc1ccccc1)c1ccccc1,12.9% (active)
8,C=CCN1C(=O)[C@@H](CC(=O)NCCCOCCCC)[C@]2(C(=O)OCC)CCCCC/C=C/12,-2.8%
9,O=C1CCC2(CCC(c3ccc(Cl)cc3)CC2)N1CCO (stereo not given),-4.23%
10,Cc1cccc(-n2c(O)c(C=Nc3ccccc3N)c(=O)[nH]c2=O)c1,14.9% (active)
11,COc1cccc(C(O)c2nc(-c3ccc(C)c(C)c3)cs2)c1 (stereo not given),-0.02%
12,COc1cccc(CNCc2ccc3c(c2)OCO3)c1,-0.87%
13,CCSc1ccccc1C(=O)NCc1ccc(OC)cc1,-1.12%
14,CS(=O)(=O)N(CC(=O)N/N=C/c1ccccn1)c1ccc(Oc2ccccc2)cc1,2.64%
15,CCNc1nc(-c2cc3ccccc3o2)cs1,12.5% (active)
16,C=CCN1C(=O)[C@@H](CC(=O)NCC2CCCCC2)[C@]2(C(=O)OC)CCCCC=C12,2.02%
17,O=C(CN(CC1CCCO1)C(=O)CNS(=O)(=O)c1ccc(F)cc1)NCc1ccco1 (stereo not given),-0.11%
18,Cc1ccc(-c2nnc(SCC(=O)Nc3ccc(Oc4ccccc4)cc3)n2Cc2ccco2)cc1,-0.14%
19,CCc1ccc(CNC(=O)CCc2nc(-c3cccs3)no2)cc1,1.81%
20,Cc1nc2nc[nH]n2c(=O)c1C/C=C/c1ccccc1,-0.77%

row,Compound,activation
1,Fc1ccc(-c2ccc(CNCc3ccccn3)o2)cc1Cl,-0.65%
2,COc1ccc2[nH]c(=O)c(CN(CC3CCCO3)C(=O)Nc3ccccc3)cc2c1 (stereo not given),-1.35%
3,Cc1ccc2nc(-c3ccccc3)c(CC3CCCCC3)n2c1,15.8% (active)
4,CCn1c2ccccc2c2cc(CC(N)=O)ccc21,-1.01%
5,COc1ccc(C(=O)OCCN(C)C2CN(Cc3cn(Cc4cccc(C)c4)nn3)S(=O)(=O)C2)cc1OC (stereo not given),0.81%
6,CCOC(=O)C1CCN(C(=O)C(C)(C)NC(=O)Nc2ccc(F)c(F)c2)CC1,-0.28%
7,Cc1cc(=O)[nH]c(SCC(=O)Nc2ccc(Cl)cc2C)n1,1.76%
8,CC(=O)Oc1ccc2c(=O)oc(-c3ccc([N+](=O)[O-])cc3)nc2c1,0.03%
9,Cn1c(N)c(C(=O)COC(=O)c2ccccc2NCc2ccco2)c(=O)n(C)c1=O,-0.34%
10,CCOC(=O)c1csc(CCNC(=O)c2oc3c(Cl)cc(C)cc3c2C)n1,1.98%
11,CCCNC(=O)c1cc2c(c(-c3cccc(-c4ccc(C#N)cc4)c3)n1)[C@@H](CCO)N(C(=O)CC)C2,-0.02%
12,O=C(Oc1ccc([N+](=O)[O-])cc1)c1ccc2ccccc2n1,3.74%
13,Cc1ccc(-c2nc3ccc(Br)cn3c2Cc2ccccc2C(F)(F)F)cc1,12.4% (active)
14,O=C(NCCCN1CCOCC1)c1cc(-c2ccccc2F)no1,14.2% (active)
15,CCOC(=O)c1cn[nH]c1NC(=S)Nc1ccccc1,15.5% (active)
16,O=C(C(NS(=O)(=O)c1cccc2nsnc12)c1ccccc1)N1CCN(c2ccccc2)CC1 (stereo not given),0.47%
17,O=C(Nc1cccc(F)c1)NC1CCCCCCC1,10.7% (active)
18,COC(=O)C1=C(C)NC(=S)NC1c1ccc(OC)cc1 (stereo not given),0.66%
19,Cc1ccc(C)c(CN2CCC(CNC(=O)C3CCCN(c4ncnc5c4nc4n5CCCCC4)C3)CC2)c1 (stereo not given),-0.85%
20,Nc1nc2c(ncn2[C@@H]2O[C@H](C(=O)N[C@H](Cc3ccccc3)C(=O)NCC3CCCCC3)[C@@H](O)[C@H]2O)c(=O)[nH]1,-0.41%

row,Compound,activation
1,O=C(C1CCCN1S(=O)(=O)c1ccccc1)N1CCc2ccccc2C1 (stereo not given),-1.43%
2,CN(C)C(CNC(=O)c1cc2ccccc2o1)c1ccccc1 (stereo not given),0.25%
3,COC(=O)C[C@H]1C=C[C@@H](NS(=O)(=O)c2ccc(C)cc2)[C@@H](CO)O1,3.19%
4,COc1ccc(/C(N)=N/OC(=O)Cc2ccccc2)cc1,11.7% (active)
5,COc1ccc(C#CCNCc2ccc(OC)cc2OC)cc1,-1.32%
6,COC(=O)[C@]12C[C@H](CC(=O)NCc3ccccc3)C(=O)N(CCC3=CCCCC3)C1=C[C@H](C(C)(C)C)O[C@@H]2C,-0.89%
7,O=C(CN1CCC(NC(=O)NCc2ccccc2)CC1)Nc1ccc2c(c1)OCCO2,1.23%
8,CCCNC(=O)C1CC(=O)N(c2ccc(OCC(=O)Nc3cccc(C)c3C)cc2)C1 (stereo not given),0.77%
9,Cn1cc[n+](C)c1COc1ccc(C=O)cc1,1%
10,Cc1ccccc1C(=O)N[C@H](C(=O)N1CCC[C@H]1C(=O)NCc1ccccc1)C(C)C,-1.35%
11,COc1ccc(NC(=O)c2ccc(OC)cc2)cc1,14.9% (active)
12,O=S1(=O)c2c(cccc2N2CC[C@H](O)C2)O[C@@H]2CCN1C2,-2.37%
13,C/C(=N/NC(=S)Nc1ccccc1)c1ccc2c(c1)OCO2,10.2%
14,CC(C)CNc1cccc2c1S(=O)(=O)N[C@H](C)CO2,-0.06%
15,COC[C@@H]1CCCN1c1ccc2c(c1)O[C@H](C)CCN(C1CC1)S2(=O)=O,1.95%
16,O=S(=O)(c1ccc2c(c1)OCCCO2)N1CCN(S(=O)(=O)c2c(F)cccc2F)CC1,3.46%
17,CCN1C(=O)N[C@@H]2C[C@H](C(=O)N3CCCC3)[C@H](C)[C@H](c3ccccc3)C[C@@H]21,5.37%
18,Cc1ccc(C2NC(C(=O)O)CS2)cc1 (stereo not given),-0.05%
19,COc1ccc(OCC(=O)NN2Cc3ccccc3C2=N)cc1,1.16%
20,CCOc1ccc(N2CC(C(=O)NCc3ccccn3)CC2=O)cc1 (stereo not given),-1.47%

# Reference: PubChem BioAssay AID687014 (The Scripps Research Institute Molecular Screening Center, 2013)
